Records with an inconclusive call do not appear. The source made the active and inactive calls. Rule for the calls: active = hit-call score of the fitted dose curve at least 0.9, where 1 is the maximum; inconclusive = response in the unintended direction; inactive = score below 0.9.

Experiment [1] concerns the target Estrogen receptor (Homo sapiens) (UniProt P03372). The experiment can be described thus: OT_ER_ERaERa_0480: Odyssey Thera (OT) 8-hour HEK293T Protein-Complementation Assay for Estrogen Receptor-alpha/-alpha Homodimer (AID 2283351).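 Note: rise in fluorescence from reassembled reporter fragments on ERα LBD homodimer in nucleus or whole cell.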 An outline of the steps: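 The readout is complementation of fragments fused to the human ER alpha ligand-binding domain (aa 310-547), stably expressed in HEK293T cells. After 8 h of exposure, the increase in nuclear/cytoplasmic fluorescence was measured by laser scanning cytometry and fitted relative to DMSO.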

For experiment [2] the target is unchanged. Kind of experiment: OT_ER_ERaERa_1440: Odyssey Thera (OT) 24-hour HEK293T Protein-Complementation Assay for Estrogen Receptor-alpha/-alpha Homodimer (AID 2283349).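 Note: hits raise fluorescence above DMSO for agonists and antagonists alike.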 An outline of the steps:
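Readout is the rise in mean fluorescence from reporter fragment complementation when ERα LBD (aa 310-547) units dimerize in HEK293T cells. Measured 24 h after dosing and analysed as increase over DMSO control.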

Experiment [3] has as its target T1, Estrogen receptor (Homo sapiens) + Estrogen receptor beta (Homo sapiens) (UniProt P03372+Q92731). The experiment can be described thus: OT_ER_ERaERb_0480: Odyssey Thera (OT) 8-hour HEK293T Protein-Complementation Assay for Estrogen Receptor-alpha/-beta Heterodimer (AID 2283352). A digest of the protocol:
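Human HEK293T cells were treated for 8 hours and receptor heterodimerisation was detected through reconstitution of a fluorescent reporter split between ER-alpha and ER-beta ligand-binding domains. Activity was analysed as gain of signal against DMSO.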

Experiment [4] concerns the target T1, Estrogen receptor (Homo sapiens) + Estrogen receptor beta (Homo sapiens). Kind of experiment: OT_ER_ERaERb_1440: Odyssey Thera (OT) 24-hour HEK293T Protein-Complementation Assay for Estrogen Receptor-alpha/-beta Homodimer (AID 2283356).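 Note: heteromer of ER alpha and ER beta binding domains; hits raise reporter fluorescence and both agonists and antagonists give an increase.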 A digest of the protocol: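 24 h exposure; HEK293T PCA cells with ERα/ERβ LBD fragments; signal rise in nuclear or whole-cell fluorescence over vehicle.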

For experiment [5], the target named is Estrogen receptor beta (Homo sapiens) (UniProt Q92731). The experiment can be described thus: OT_ER_ERbERb_0480: Odyssey Thera (OT) 8-hour HEK293T Protein-Complementation Assay for Estrogen Receptor-beta/-beta Homodimer (AID 2283357).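 Note: active means signal gain over DMSO baseline.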 An outline of the steps:
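Readout: increase in mean fluorescence intensity (nucleus for agonists; nucleus plus cytoplasm for antagonists) relative to DMSO, from a reporter-fragment complementation of human ER-beta LBD homodimer in HEK293T cells dosed 8 hours.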

The target in experiment [6] is human Peroxisome Proliferator-activated Receptor alpha (PPARa), PPARA (gene 5465) (UniProt Q07869). The experiment can be described thus: NVS_NR_hPPARa: NovaScreen (NVS) Nuclear Receptor Binding Assay for human Peroxisome Proliferator-activated Receptor alpha (PPARa) (AID 2283359).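 Note: activity means loss of TR-FRET signal versus DMSO baseline.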 A digest of the protocol:
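Cell-free binding assay with extracted human protein, read by TR-FRET 1 h after chemical dosing. Loss of signal relative to DMSO baseline indicates binding. Primary screen used duplicate single concentration (25 uM); actives followed up in concentration series.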

Experiment [7] has as its target Androgen Receptor/SRC-1 Co-activator, AR (gene 367) (UniProt P10275). The experiment can be described thus: OT_AR_ARSRC1_0960: Odyssey Thera (OT) 16-hour HEK293T Protein-Complementation Assay for Androgen Receptor/SRC-1 Co-activator (AID 2283353).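 Note: actives raise the signal above DMSO so potency reflects increased AR and SRC-1 complex.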 A digest of the protocol: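 HEK293T cells stably expressing AR and SRC-1 fused to Venus YFP fragments, imaged 16 h after dosing. Nuclear/cytoplasmic fluorescence ratio at 488 nm from at least 400 cells per image; gain of signal relative to DMSO.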

Experiment [8] shares this target. The experiment can be described thus: OT_AR_ARSRC1_0480: Odyssey Thera (OT) 8-hour HEK293T Protein-Complementation Assay for Androgen Receptor/SRC-1 Co-activator (AID 2283354).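 Note: hits raise the complementation signal above DMSO so AC50 marks enhancers.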 An outline of the steps:
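HEK293T cells stably expressing AR and SRC-1 fused to split Venus YFP fragments via (Gly4Ser)2 linkers were read 8 h after compound dosing. Complementation was imaged at 488 and 635nm, and nuclear/cytoplasmic fluorescence ratio (488nm) was taken over ≥400 cells; gain-of-signal versus DMSO.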

Experiment [9] deals with Retinoic acid receptor alpha (Homo sapiens) (UniProt P10276). Kind of experiment: NVS_NR_hRAR_Antagonist: NovaScreen (NVS) Nuclear Receptor Binding Assay for human Retinoic Acid Alpha Receptor Antagonism (RAR) (AID 2283358). A digest of the protocol:
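Cell-free TR-FRET binding assay on extracted receptor protein, run in antagonist mode; signal read 2 hours after chemical dosing. Loss of signal was fitted relative to DMSO baseline. Screened at 25 uM in duplicate, actives followed up in concentration series.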

Experiment [10] addresses rat Mineralocorticoid Receptor (MR), Nr3c2 (gene 25672) (UniProt P22199). The experiment can be described thus: NVS_NR_rMR: NovaScreen (NVS) Nuclear Receptor Binding Assay for rat Mineralocorticoid Receptor (MR) (AID 2283355). An outline of the steps:
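Cell-free radioligand binding to MR in adrenalectomized rat brain supernatant, scintillation counted 24 h after dosing. Loss of signal versus DMSO baseline marks displacement. Primary screen in duplicate at 25 uM; actives retested as concentration series.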

Chain of human Peroxisome Proliferator-activated Receptor alpha (PPARa), PPARA (gene 5465) (Q07869 whole entry, looked up): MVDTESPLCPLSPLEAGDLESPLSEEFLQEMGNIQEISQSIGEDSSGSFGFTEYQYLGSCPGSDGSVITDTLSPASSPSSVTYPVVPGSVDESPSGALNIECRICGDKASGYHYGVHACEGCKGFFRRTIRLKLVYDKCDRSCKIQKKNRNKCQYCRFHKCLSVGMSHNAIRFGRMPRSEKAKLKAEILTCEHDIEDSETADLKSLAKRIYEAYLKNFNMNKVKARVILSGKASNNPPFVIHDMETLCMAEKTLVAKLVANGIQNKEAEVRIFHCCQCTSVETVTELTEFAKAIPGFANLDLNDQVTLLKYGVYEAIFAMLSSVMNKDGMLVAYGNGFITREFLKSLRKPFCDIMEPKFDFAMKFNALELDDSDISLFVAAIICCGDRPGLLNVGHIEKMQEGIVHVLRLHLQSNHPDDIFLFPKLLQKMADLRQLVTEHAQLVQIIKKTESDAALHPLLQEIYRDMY
Chain of Androgen Receptor/SRC-1 Co-activator, AR (gene 367) (P10275 whole entry, looked up, the tested form may be a part): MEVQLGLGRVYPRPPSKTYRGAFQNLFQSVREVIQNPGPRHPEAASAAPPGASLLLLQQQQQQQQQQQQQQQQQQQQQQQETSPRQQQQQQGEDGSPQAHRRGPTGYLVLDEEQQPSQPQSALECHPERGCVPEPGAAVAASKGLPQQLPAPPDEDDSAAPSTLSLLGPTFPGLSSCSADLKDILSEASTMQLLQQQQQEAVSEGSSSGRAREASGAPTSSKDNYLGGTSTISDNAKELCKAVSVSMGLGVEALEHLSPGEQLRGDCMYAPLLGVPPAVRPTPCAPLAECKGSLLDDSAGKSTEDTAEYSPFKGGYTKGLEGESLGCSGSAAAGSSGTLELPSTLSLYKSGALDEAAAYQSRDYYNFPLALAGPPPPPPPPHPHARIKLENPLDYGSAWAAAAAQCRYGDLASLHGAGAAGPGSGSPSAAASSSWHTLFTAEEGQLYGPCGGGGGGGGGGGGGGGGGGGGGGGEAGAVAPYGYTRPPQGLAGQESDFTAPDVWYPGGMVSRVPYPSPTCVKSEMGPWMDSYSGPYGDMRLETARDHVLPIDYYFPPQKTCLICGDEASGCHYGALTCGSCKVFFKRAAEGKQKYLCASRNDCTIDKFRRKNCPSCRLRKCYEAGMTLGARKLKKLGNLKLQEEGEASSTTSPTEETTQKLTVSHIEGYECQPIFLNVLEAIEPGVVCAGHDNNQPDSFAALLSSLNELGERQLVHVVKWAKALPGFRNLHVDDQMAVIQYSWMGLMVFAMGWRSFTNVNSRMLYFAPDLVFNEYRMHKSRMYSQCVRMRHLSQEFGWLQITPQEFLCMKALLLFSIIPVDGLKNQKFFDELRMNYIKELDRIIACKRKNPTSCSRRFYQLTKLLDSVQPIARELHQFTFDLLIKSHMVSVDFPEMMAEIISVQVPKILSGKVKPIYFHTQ
Chain of Estrogen receptor (Homo sapiens) (P03372 whole entry, looked up, the tested form may be a part): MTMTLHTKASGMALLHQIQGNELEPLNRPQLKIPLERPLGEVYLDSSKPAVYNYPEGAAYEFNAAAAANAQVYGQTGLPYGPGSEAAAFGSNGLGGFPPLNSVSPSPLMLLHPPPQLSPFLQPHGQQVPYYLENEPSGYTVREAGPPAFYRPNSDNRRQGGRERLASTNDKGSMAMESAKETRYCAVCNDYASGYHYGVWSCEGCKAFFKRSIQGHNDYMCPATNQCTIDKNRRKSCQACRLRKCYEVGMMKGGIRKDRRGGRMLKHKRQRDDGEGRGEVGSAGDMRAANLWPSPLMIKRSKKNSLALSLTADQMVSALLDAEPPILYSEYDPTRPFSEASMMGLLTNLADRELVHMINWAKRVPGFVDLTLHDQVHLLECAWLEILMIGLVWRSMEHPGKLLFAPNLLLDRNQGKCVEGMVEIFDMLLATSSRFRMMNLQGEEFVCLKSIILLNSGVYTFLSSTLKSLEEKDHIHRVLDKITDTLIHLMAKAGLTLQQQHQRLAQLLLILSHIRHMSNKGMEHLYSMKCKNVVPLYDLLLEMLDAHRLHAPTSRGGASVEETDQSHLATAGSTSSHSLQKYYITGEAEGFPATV
T1 sequence (P03372 whole entry, looked up, the tested form may be a part): as above
T1 sequence (Q92731 whole entry, looked up, the tested form may be a part): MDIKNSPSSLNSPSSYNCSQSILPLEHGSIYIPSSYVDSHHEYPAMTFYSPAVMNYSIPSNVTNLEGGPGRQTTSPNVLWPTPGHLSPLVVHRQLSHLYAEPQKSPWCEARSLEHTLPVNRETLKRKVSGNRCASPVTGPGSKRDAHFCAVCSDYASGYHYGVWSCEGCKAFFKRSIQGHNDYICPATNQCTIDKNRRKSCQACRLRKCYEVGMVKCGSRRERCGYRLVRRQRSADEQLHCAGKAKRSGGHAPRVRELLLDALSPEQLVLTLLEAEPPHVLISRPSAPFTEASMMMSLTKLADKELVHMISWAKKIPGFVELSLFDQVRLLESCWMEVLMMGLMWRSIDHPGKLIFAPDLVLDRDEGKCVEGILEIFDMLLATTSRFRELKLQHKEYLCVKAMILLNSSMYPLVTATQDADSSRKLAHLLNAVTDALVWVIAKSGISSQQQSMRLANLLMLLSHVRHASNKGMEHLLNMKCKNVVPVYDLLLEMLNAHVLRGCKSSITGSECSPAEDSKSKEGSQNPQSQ
Chain of Estrogen receptor beta (Homo sapiens) (Q92731 whole entry, looked up, the tested form may be a part): as above
Chain of rat Mineralocorticoid Receptor (MR), Nr3c2 (gene 25672) (P22199 whole entry, looked up): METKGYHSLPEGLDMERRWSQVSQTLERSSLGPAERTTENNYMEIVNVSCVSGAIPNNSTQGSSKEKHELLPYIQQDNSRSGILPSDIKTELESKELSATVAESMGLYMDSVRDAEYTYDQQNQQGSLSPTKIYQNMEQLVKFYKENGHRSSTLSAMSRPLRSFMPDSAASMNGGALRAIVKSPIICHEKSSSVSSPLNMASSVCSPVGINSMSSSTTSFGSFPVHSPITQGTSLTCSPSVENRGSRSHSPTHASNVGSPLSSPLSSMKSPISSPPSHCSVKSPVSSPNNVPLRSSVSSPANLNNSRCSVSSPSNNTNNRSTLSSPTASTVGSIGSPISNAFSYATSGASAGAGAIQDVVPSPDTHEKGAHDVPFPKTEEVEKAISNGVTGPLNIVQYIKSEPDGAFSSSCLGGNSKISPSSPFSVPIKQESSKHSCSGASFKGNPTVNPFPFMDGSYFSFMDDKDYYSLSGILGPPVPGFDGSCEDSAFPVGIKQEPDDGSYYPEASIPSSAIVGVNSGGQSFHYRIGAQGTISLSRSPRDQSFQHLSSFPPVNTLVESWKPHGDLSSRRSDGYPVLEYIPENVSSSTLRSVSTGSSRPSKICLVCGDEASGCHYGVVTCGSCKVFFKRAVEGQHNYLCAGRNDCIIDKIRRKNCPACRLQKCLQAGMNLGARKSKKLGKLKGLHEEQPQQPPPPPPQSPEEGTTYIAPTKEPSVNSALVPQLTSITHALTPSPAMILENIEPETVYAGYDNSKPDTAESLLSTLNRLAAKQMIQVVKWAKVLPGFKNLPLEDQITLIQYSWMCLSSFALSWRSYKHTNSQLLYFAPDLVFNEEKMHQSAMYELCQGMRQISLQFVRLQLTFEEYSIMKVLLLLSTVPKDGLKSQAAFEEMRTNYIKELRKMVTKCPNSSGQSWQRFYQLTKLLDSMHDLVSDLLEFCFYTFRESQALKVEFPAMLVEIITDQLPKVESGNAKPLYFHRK
Chain of Retinoic acid receptor alpha (Homo sapiens) (P10276 whole entry, looked up): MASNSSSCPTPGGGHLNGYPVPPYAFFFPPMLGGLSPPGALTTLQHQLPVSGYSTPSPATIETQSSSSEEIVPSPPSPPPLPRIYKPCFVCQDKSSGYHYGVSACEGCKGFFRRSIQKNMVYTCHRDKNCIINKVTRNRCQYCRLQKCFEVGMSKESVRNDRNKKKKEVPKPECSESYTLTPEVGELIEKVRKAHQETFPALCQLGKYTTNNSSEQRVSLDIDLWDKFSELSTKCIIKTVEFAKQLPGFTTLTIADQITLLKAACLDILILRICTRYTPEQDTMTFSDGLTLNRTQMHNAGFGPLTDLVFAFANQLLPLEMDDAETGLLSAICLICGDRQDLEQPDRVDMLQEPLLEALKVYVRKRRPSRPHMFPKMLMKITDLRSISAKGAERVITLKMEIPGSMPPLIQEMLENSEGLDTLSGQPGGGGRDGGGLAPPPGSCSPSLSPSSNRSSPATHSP

Turning to `C/C=C/C=C/CCCCCCCO`, in experiment [1], the result was inactive.

Turning to `CC1=NN(c2ccc(S(=O)(=O)O)cc2)C(=O)C1N=Nc1ccccc1` (configuration not stated), the compound was classed as inactive in experiment [1].

On to `CCCCNS(=O)(=O)c1ccccc1`, for which the compound was called inactive in experiment [2], in experiment [1], in [3], in experiment [4] and in experiment [5].

Take `CC(C)COC(=O)CC(C(=O)OCC(C)C)S(=O)(=O)O` (configuration not stated): the outcome in experiment [2], in [1], in experiment [3], in [4] and in experiment [5] was inactive.

For `O=C(O)CCC(=O)O`, the call in [1] was inactive.

As for `CCOC(=O)c1ccccc1C`, the call in experiment [2], in [1], in experiment [3], in experiment [4] and in experiment [5] was inactive.

With `CC(C)c1ccc(O)c(C(C)C)c1`, the call in experiment [2], in experiment [1], in experiment [3], in experiment [4] and in experiment [5] was inactive.

With `CCCCc1ccc(Cl)cc1`, the compound was classed as inactive in [2], in experiment [1], in [3], in experiment [4] and in experiment [5].

Usually AC50 stands for the midpoint of the concentration-response curve, whichever way the signal moves. In the case of `CN(C)c1ccc2nc3ccc(=[N+](C)C)cc-3sc2c1`, in [2], the compound was called inactive. Also, the AC50 is 50 µM (active) in [1], 76.6 µM (active) in experiment [3], 12 µM (active) in experiment [4] and 70.8 µM (active) in experiment [5].

Consider `CCCCCCCOC(=O)c1ccc(O)cc1`, for which the AC50 was 12.3 µM (active) in experiment [2]; 12.3 µM (active) in experiment [1]; 5.32 µM (active) in [3]; 12.2 µM (active) in experiment [4]; 2.68 µM (active) in [5]. Moreover, in experiment [6], the result was inactive.

Take `O=C(O)c1cc(O)c2ccccc2c1O`: the compound was classed as inactive in experiment [1].

As for `N#Cc1ccc(C2CCCc3cncn32)cc1` (configuration not stated), in experiment [1], the outcome was inactive.

As for `C=C[C@@]1(C)CC(=O)[C@]2(O)[C@@]3(C)[C@@H](O)CCC(C)(C)[C@@H]3[C@H](O)[C@H](OC(C)=O)[C@@]2(C)O1`, the compound was classed as inactive in experiment [2], in experiment [1], in experiment [3] and in experiment [5]. For the same compound, the concentration at half-maximal activity (AC50) in experiment [4] is 36.1 µM (active).

As to `CCC1COC(=O)O1` (configuration not stated), the outcome in experiment [1] was inactive.

With `C=C1C[C@H]2[C@@H]3C=C(C)C4=CC(=O)CC[C@]4(C)[C@H]3CC[C@]2(C)[C@@]1(OC(C)=O)C(C)=O`, the compound was classed as inactive in experiment [2], in [1] and in experiment [5]. In addition, the half-maximal activity concentration (AC50) is 6.25 µM (active) in [7], 5.8 µM (active) in experiment [8] and 16.9 µM (active) in experiment [4].

As for `CCCCCCOC(=O)CCCCC(=O)OCCCCCC`, the call in [2], in experiment [1], in [3], in experiment [4] and in experiment [5] was inactive.

As to `CCN1CN(CC)CN(CC)C1`, the outcome in experiment [2], in experiment [1], in experiment [4] and in experiment [5] was inactive.

With `CCc1cccc(C)c1N`, in experiment [2], the AC50 is 74.6 µM (active). The outcome in experiment [1], in [7] and in experiment [8] was inactive.

As to `CC(=O)OC(C)c1ccccc1` (configuration not stated), the result in experiment [2], in experiment [1], in experiment [3], in experiment [4] and in experiment [5] was inactive.

In the case of `CC(=O)/C=C/C1C(C)=CCCC1(C)C` (configuration not stated), the outcome in experiment [1] was inactive.

As to `CCCCCCCCCC[N+](C)(CCCCCCCCCC)CCC[Si](OC)(OC)OC`, the compound was classed as inactive in experiment [2], in experiment [1] and in experiment [9]. For the same compound, the AC50 in experiment [4] is 11.8 µM (active); in experiment [6], 8.29 µM (active).

In the case of `CCCCNS(=O)(=O)c1ccc(C)cc1`, the compound was called inactive in experiment [2], in [1] and in experiment [6].

Take `C[Si](C)(C)N[Si](C)(C)C`: the outcome in experiment [2], in experiment [1], in experiment [4] and in [5] was inactive.

For the compound `CCCCCCCCCCCCCCCCCCOS(=O)(=O)O`, the outcome in experiment [2], in experiment [1], in experiment [3], in experiment [5] and in experiment [9] was inactive. Further, in experiment [4], the half-maximal activity concentration (AC50) is 23.7 µM (active).

Consider `CCCCCCCCC(CO)CCCCCC` (configuration not stated), for which the outcome in experiment [2], in [1], in experiment [3], in experiment [4] and in experiment [5] was inactive.

Turning to `O=C(O)C1CCC(C(=O)O)CC1` (configuration not stated), the result in [2], in experiment [1], in experiment [4] and in experiment [5] was inactive.

On to `CCCCCCC=O`, for which the outcome in [1] was inactive.

As to `CO[Si](C)(C)OC`, the compound was called inactive in experiment [2], in experiment [1], in [3], in experiment [4] and in experiment [5].

For the compound `COc1ccc(-c2coc3cc(O)cc(O)c3c2=O)cc1`, the half-maximal activity concentration (AC50) was 13.7 µM (active) in experiment [2]; 12.3 µM (active) in experiment [1]; 2.91 µM (active) in [3]; 5.37 µM (active) in experiment [4]; 2.05 µM (active) in [5].

Consider `CCOC(=O)C1=NOC(c2ccccc2)(c2ccccc2)C1`, for which the call in experiment [2], in experiment [1], in [3], in experiment [4] and in [5] was inactive.

In the case of `C=C[Si](OCCOC)(OCCOC)OCCOC`, the outcome in [1] was inactive.

In the case of `CCCCCCCCCCCC(=O)N(C)CC(=O)O`, the compound was called inactive in [2], in experiment [1], in [4] and in [5].

`Cc1ccc(C)c(OCCCC(C)(C)C(=O)O)c1`: the compound was called inactive in experiment [10].

Take `Oc1ccc(/C=C/c2cc(O)cc(O)c2)cc1`: in experiment [10], the outcome was inactive.

Values taken from PubChem BioAssay (EPA / NIEHS).
